This note sets out measurements from PubChem BioAssay AID1508600 (Functional Genomics Laboratory (NCATS/FGL), 2020).

In all, about 53,000 sequences went through this assay and about 3,700 (7%) were called active. The full list was thinned out, with actives kept by preference. Values without a mark were called inactive.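 The calls were made as follows: active = gene knockdowns whose robust z-score for IL-1 alpha signal is at least 2 or at most -2, so actives lie on both sides; inactive = the rest.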

The assay can be described thus: Components of the Cytosolic LPS Sensing Pathway: Gene Identification via Genome-wide siRNA Screen.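 Also: robust z of the log signal after scaling to non-targeting control siRNA wells of the plate.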 The note with it: RAW264.7 macrophages, IL-1a HTRF, actives lie on both sides, screened at 100 nM (by protocol), cells primed 5 h with Pam3CSK4 first. In a few lines: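 Mouse macrophage line RAW264.7 is transfected with siRNA (100 nM final), grown 48h, primed with TLR ligand Pam3CSK4 5 h and given intracellular LipidA 24 h. IL-1a in supernatant is read by HTRF and viability by luminescence.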
(Time-resolved FRET reads energy transfer from a long-lived donor to a nearby acceptor.)
Regarding GCUCUCACACCCUUAUGUATT against Nptn, the z-score is -1.45.
The result for GGAGAUUUAAACAGCUAGGTT against Gmip reads -0.418.
The result for GGAUGGAAUGCAGAAACGATT against Pcp2 reads -0.061; that for CGUAGUACCCAUGAAUUACTT against Adora2a, 4.87 (active); that for GGUGCAAACAGACACCAGATT against Dct, -0.982.
In the case of “GGGAAAUGAGUUUCUACCGTT against Ebna1bp2”, the z-score was -0.891.
The result for GGUGGAGUUCGUGUUGAGCTT against Slc6a11 reads -0.527; that for GCUUACUUUGGAACACAAATT against Tex18, 1.22.
For CCUUUGACGGCCAUGAGUATT against Muc6 the value was -1.39; for CCAAUGAGUUAAUCACCUUTT against Olfr1135, 0.587; for “GGCGACAAAAAGGCUAAGCTT against Khnyn”, 0.437.
For GCAAAUGUCUCGGAAAGAATT against Cdk11b the value was -2.18 (active); for GCUCAUUGGGAUCAUUGGUTT against Fancd2, 1.45.
Turning to GGACACAGGACUCUACACCTT against Psg16, the z-score is 0.293.
On to GGUUCACGAGCUAAGCUGUTT against Sec23b, for which the z-score is -1.07.
Take GGUCUCACUGAAAAUGAAATT against Ces1g: the z-score was -0.656.
As for GGAGAUCCGUUCAAGGGUUTT against Olfr557, the z-score was 0.73.
The result for GCAUAACCAAGUGUGAUGCTT against Actrt2 reads -0.439; that for GGCAAGCCAGAGAAACUGATT against Rbm42, 6.18 (active).
With GGACAGGUGUCGAUCAAACTT against Zfp280c, the z-score was 0.0987.
Take CGGAACUCUGCCACAAGUUTT against Zfp36: the z-score was 1.27.
In the case of GCUCGGUAGGUAUUUUCUGTT against Tmem164, the z-score was -0.13.
The result for GCCUAACCUGGUAUCCCAGTT against Zfp92 reads -1.03; that for GUCUACCAGAUCCUUCCCUTT against H2-Q8, -2.25 (active).
With CGAUUCCGUCAAAUUAAAGTT against Catsper2, the z-score is 0.156.
For GGUUCCAAUGCUAUUGAAUTT against Tc2n the value was 0.391.
As to GGGACUGGAACAAUAGAGGTT against BC030500, the z-score is 0.626.
For GACAAGCAAUAAAGAAAGATT against Lce1l the value was -1.45.
In the case of GGAGUGAUGUCCAUACUGGTT against Leap2, the z-score is -2.57 (active).
For GGUCAUUCACGUCUGCGUUTT against Kcnj8 the value was -0.292; for CCAUAGAGUGGAUAGUCAUTT against Rsl1, 0.385; for GCAUGUACCCUCUUUGUAGTT against Gjb6, -0.954.
For GGAAUAAAGCUCAUCUACGTT against Slc43a2 the value was 2.09 (active).
Regarding GCUUAGUGGUUCUUAUUUGTT against Olfr893, the z-score is -0.214.
For GGCUAAAGGAAACUCACCUTT against Duoxa2 the value was -3.33 (active).
For “CCUCUUCUUGUUUCAAGGGTT against Piezo2” the value was 0.062.
For CCCGGAAUGUUUAGUAUCGTT against Fermt1 the value was -1.25.
GCUAACAAGCUAGCAUUUATT against Ltv1: the z-score was -1.17.
As to GUCAGUAUGGAGCGAUGGGTT against Zmiz2, the z-score was 0.695.
For GGCAAUGUUUUUCUUGUUGTT against 9330132A10Rik the value was -1.12; for GGCGACAUGAAAGAAGGCATT against Klk6, 2.61 (active).
Turning to GCUAACUGAGCUGCCGGAATT against Lrrn3, the z-score was 0.264.
For GCCUCUACUUUACCAAGUUTT against Olfr883, the z-score was 0.523.
In the case of CCUUCUCUUUGCUCUAUGUTT against Olfr1284, the z-score was -0.647.
For GGGCACCUUAUACCAUAGATT against Bfar the value was 0.345; for GGAGCUAUAUUCUCACCCATT against Ptpn1, -2.06 (active); for CCAGCGAUCUUCCCAUUCUTT against Ccr8, -0.844.
The result for CCUUCGUAGCCUGUAUCAUTT against Myadm reads -0.173; that for GGCCCAACAAUACCUGCUGTT against Rgs17, -1.5; that for GGGAACAAAAACAUAAAAGTT against Otub2, -1.17.
CGAUGUGACUAUUUGUUGATT against Snx11: the z-score was 0.425.
As to GGACAGAGUUACCUAGGCATT against Ticrr, the z-score is -2.81 (active).
For CCUAGUGAUUAAAGGGAUGTT against Prss43 the value was 1.19.
On to GGUUCUGGAAAGUUCUCUGTT against Sorcs2, for which the z-score is -0.0101.
Regarding GGUGGACAAGUUCAAAGCCTT against Atg4d, the z-score was -1.56.
For GGAUUGAAACAGAUGAGAGTT against Gtf2e1 the value was 0.833; for CCCGAUUACUGGAGUUAAATT against Kbtbd7, 2.32 (active); for GGAUAAUACAUCCCAAAACTT against Prkar2b, -0.607.
For GGACAGUUUAAGGACAACATT against Morn2 the value was 0.18; for CCCUUUGUGUGGAUUAUAUTT against Sp9, 2.91 (active).
The result for GGAGUUUUCAAAAAACAGATT against Dsc2 reads -0.356.
For the sequence “CCACCGGAAUGACAUAAUGTT against Klk11”, the z-score was -0.578.
The result for CCCAUCAGACUUUGACCGUTT against Lbh reads -1.45; that for GCCGCACCGAAAGUGAAAUTT against Copz2, -0.391.
The result for CCGAAGUCAAUGAAGCUCUTT against Gcsh reads -2.13 (active); that for GCCCUGAACUACCUAGAAATT against Alg5, 1.58; that for GGCACAAUUGAGGAGCGUATT against Ino80, -1.27.
With GGGACCUACAUUACAAUUUTT against Suz12, the z-score was 1.06.
In the case of GGAGUGUGUGCUUUUAAAATT against Rabggta, the z-score is 0.248.
For GGCUGUGAGAUAGAUCUAATT against Arhgef40, the z-score was 2.07 (active).
For CCACUGUGCUCAAUUUGCATT against Slc9a2 the value was -0.372; for GGCAUCUUCAUGUACUUGCTT against Olfr1445, 1.5; for GCCAGACUGAGCUACAAAATT against Gm9732, -1.3.
The result for GCUGAAGUAGGGUUUAUUATT against Gdap10 reads 0.786; that for CGAUGGAAGUUUAAACCUCTT against Htr1a, 0.326.
The result for CGUGGAACAUAAGAAUGGATT against Gapdhs reads 0.269.
Turning to GGCGGAGUUCUCAAGACUUTT against Nudt18, the z-score is 3.55 (active).
The result for GGACUAAUUGGCCUCUGCUTT against Rpl22l1 reads 0.638; that for CGCUAUGAAACCUCACUAATT against E2f1, -0.598.
The result for CGAGGAGCCUGAAAUAUGGTT against Exosc2 reads -2.42 (active).
For GGAUUUUUCAGAUUCUAGATT against Hs6st2 the value was 0.375; for GAUGUUUCAGAACAUUCUUTT against Cadps, 0.436.
As to GCGCUUCCAAUAACAAAAATT against 1700123L14Rik, the z-score is -2.19 (active).
On to GCGGGAAUGAAGAAACACGTT against Eea1, for which the z-score was 0.801.
For GGUGAAGCAGUUUGACUUCTT against Rbm18 the value was 0.0154; for CGAUUCAUUCAGUUUGUAATT against Terb1, -0.631.
Turning to CGAGGAUUUCUAUCCUGACTT against Ascc1, the z-score is -0.764.
On to GGAACCACACCAUGUGAAATT against Prdm5, for which the z-score was 0.828.
For GGCCCUCAAACAGUGCAAATT against Chchd10 the value was 2.09 (active).
The result for “GGAAGAGGAGGAAAACUUGTT against Fam135b” reads -0.653; that for GGGAAGUUGUCUGACUAUUTT against Cyc1, 0.225; that for GCUUACCAGAUUGUAUGUATT against Mrgpra1, 0.533.
For GGUAUCAAGGCUCUGGUGUTT against Ifnlr1 the value was -0.602.
For GUACGGCAACAUGACCCAGTT against Cd74, the z-score was 0.385.
In the case of GGCUGCUGAAGCAAAUAAGTT against Ankrd17, the z-score was 3.38 (active).
The result for GGGUGACCUUUCCAGAUGATT against Cldn13 reads -0.846; that for CCCUUCUCUGAGACAACACTT against Tcirg1, 1.42.
The result for GGUUAAAGGUCAGAUUUAGTT against Dapk2 reads 2.54 (active); that for GCCGACUUUAAUGACUGCUTT against Cmtm4, 1.71.
For GGCCAGUCAAGGUUGGAUUTT against Gpr152 the value was -0.32.
GGCUCGUCAAAUCAAGUAUTT against H2bc6: the z-score was -2.37 (active).
For GGUUUUUAGCCUGAGUGAGTT against Olfr688 the value was -1.8.
For GCUAAUCUAUCCGUGUCCUTT against B3gnt3, the z-score was -0.522.
For GGCAAUUCUCUGUAUCCACTT against Cyp2d34 the value was -0.358; for GGUCAUAGCACCAUGUUCUTT against Gata5, 0.831.
For CCUUUACGUUUCUGUGUCUTT against Slc37a4 the value was -1.19; for CCACACUUAGUCAUUUUCUTT against Paral1, -2.06 (active).
